Some test systems named below: DU-145 prostate; K-562 leukemia; MALME-3M melanoma; MDA-MB-231 breast; RXF 393 renal; SF-268 CNS; SF-295 CNS; SF-539 CNS; UACC-257 melanoma; M14 melanoma; HCT-15 colon; HT29 colon; SNB-75 CNS; SNB-19 CNS; U251 CNS; PC-3 prostate; SK-MEL-5 melanoma; UACC-62 melanoma; SK-MEL-28 melanoma; LOX IMVI melanoma.
Test in all cases: NCI-60 one-dose screen, 48 h (100 = growth as untreated, 0 = no growth, -100 = all killed)
Holding throughout (conditions): 10 µM unless noted

This is part of a sample that, as a whole, favours compounds with a hit. Of some 83,000 tested, about 20% had one in any assay.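 In brief: 96-well plates, 48 h treatment, single concentration, percent growth endpoint.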 Unmarked numbers belong to inactive results. Calls of active or inactive are those of the source. How the source made its calls: active means growth percent below 10; inactive means the rest.

As to `COc1cc(-c2nccc3[nH]c(-c4ccc5cc[nH]c5c4)nc23)cc(OC)c1OC`, the growth in the assay on DU-145 prostate was 18.2%; in the assay on K-562 leukemia it was -14.4% (active); in the assay on MALME-3M melanoma it was 21.7%; with MDA-MB-231 breast it was -20.3% (active); in the assay with RXF 393 renal it was 18%; with SF-268 CNS, 19.3%. The growth in the assay with SF-295 CNS is -59.4% (active); with SF-539 CNS, -19.5% (active); in the assay on UACC-257 melanoma it was 29.6%; in the assay with M14 melanoma it was 4.35% (active); with HCT-15 colon it was -7.01% (active); in the assay with HT29 colon, -37.8% (active). The growth was 18.9% with SNB-75 CNS; 34.8% with SNB-19 CNS; -16.3% (active) in the assay with U251 CNS; -0.946% (active) in the assay with PC-3 prostate; -38.4% (active) in the assay with SK-MEL-5 melanoma; 27.4% with UACC-62 melanoma. Also, the growth in the assay with SK-MEL-28 melanoma was 42.1%.

As for `CCCCNC(=O)Oc1ccc(/C(=C(/C)Cc2ccc(OC)cc2)c2ccc(OCCN3CCCC3)cc2)cc1`, the growth in the assay on DU-145 prostate is 80.1%; in the assay with K-562 leukemia, -27.8% (active); with MALME-3M melanoma, 58.8%; in the assay on MDA-MB-231 breast, 69%; with RXF 393 renal it was 57%; in the assay with SF-268 CNS, 71.8%. The growth in the assay with SF-295 CNS was 69.7%; in the assay with SF-539 CNS, 86.1%; in the assay on UACC-257 melanoma, 43.1%; in the assay with M14 melanoma, -64.6% (active); in the assay on HCT-15 colon, 13.5%; in the assay on HT29 colon, -11.3% (active). The growth was 70% with SNB-75 CNS; 79.3% in the assay on SNB-19 CNS; 41.3% in the assay with U251 CNS; 60.7% in the assay on PC-3 prostate; 47% with SK-MEL-5 melanoma; -66.9% (active) in the assay on LOX IMVI melanoma. The growth in the assay with SK-MEL-28 melanoma is -0.368% (active).

As for `CCOc1ccc(NC(=O)CSc2oc(-c3ccccc3)nc2S(=O)(=O)c2ccc(C)cc2)cc1`, the growth in the assay with DU-145 prostate was 67.3%; with K-562 leukemia, 53%; with MALME-3M melanoma, 81%; with MDA-MB-231 breast, 32.2%; with RXF 393 renal, 62.1%; with SF-268 CNS it was 54.1%. In addition, the growth is 48.1% in the assay with SF-295 CNS; 17.8% with SF-539 CNS; 72% in the assay with UACC-257 melanoma; 71% in the assay with M14 melanoma; 63.8% in the assay on HCT-15 colon; 50.9% with HT29 colon. Also, the growth with SNB-75 CNS is 45.3%; in the assay with SNB-19 CNS, 70.7%; in the assay on U251 CNS, 41.2%; with PC-3 prostate it was 62.3%; with SK-MEL-5 melanoma it was 81.2%; in the assay with UACC-62 melanoma, 66.2%. The growth with SK-MEL-28 melanoma was 79.3%.

On to `COc1ccc(C2=C(Nc3ccc(C(=O)Nc4ccccc4)cc3)C(=O)N(C)C2=O)cc1`, for which the growth was 98% with DU-145 prostate; 81.5% with K-562 leukemia; 93.7% with MALME-3M melanoma; 83.2% with MDA-MB-231 breast; 105% in the assay with RXF 393 renal; 97.1% in the assay with SF-268 CNS. Also, the growth is 98.9% in the assay with SF-295 CNS; 97.6% in the assay on SF-539 CNS; 87.6% in the assay on UACC-257 melanoma; 99.9% in the assay with M14 melanoma; 89.1% in the assay on HCT-15 colon; 84% in the assay on HT29 colon. Besides, the growth in the assay on SNB-75 CNS was 88.9%; with SNB-19 CNS, 95.3%; in the assay on U251 CNS, 95.4%; with PC-3 prostate, 80.7%; in the assay with SK-MEL-5 melanoma it was 96.2%; in the assay with LOX IMVI melanoma it was 84.6%. The growth with SK-MEL-28 melanoma is 111%.

Take `CS(=O)(=O)Nc1cc(-c2ccc3ncnc(Nc4ccc5c(cnn5Cc5cccc(F)c5)c4)c3c2)cnc1Cl`: the growth was 16.2% with DU-145 prostate; 19.4% with K-562 leukemia; -36.1% (active) with MALME-3M melanoma; 1.43% (active) with MDA-MB-231 breast; -25.7% (active) in the assay on RXF 393 renal; 1.24% (active) in the assay with SF-268 CNS. For the same molecule, the growth in the assay with SF-295 CNS is 6.42% (active); in the assay on SF-539 CNS, -16.6% (active); in the assay with UACC-257 melanoma it was 20.2%; in the assay on M14 melanoma it was 1.49% (active); in the assay on HCT-15 colon, 46.9%; in the assay with HT29 colon, 5.83% (active). In addition, the growth in the assay with SNB-75 CNS was -13.9% (active); in the assay on SNB-19 CNS, 22.2%; with U251 CNS, 9.46% (active); in the assay on PC-3 prostate, 10.9%; in the assay with SK-MEL-5 melanoma, -68.3% (active); with UACC-62 melanoma it was -8.95% (active). Also, the growth in the assay on SK-MEL-28 melanoma is -12.6% (active).

On to `Cc1ccc(C2=Nc3c(N)ncnc3NC(c3cccc(Nc4ccnc5cc(C(F)(F)F)ccc45)c3)C2)cc1` (configuration not stated), for which the growth in the assay on DU-145 prostate is 64.9%; with K-562 leukemia it was 5.65% (active); with MALME-3M melanoma, 35.3%; with MDA-MB-231 breast, 29.6%; in the assay on RXF 393 renal, 0.783% (active); with SF-268 CNS it was 40.1%. The growth in the assay with SF-295 CNS is 25%; with SF-539 CNS, 56.1%; in the assay on UACC-257 melanoma, 51.7%; in the assay on M14 melanoma, 16%; in the assay on HCT-15 colon, 6.14% (active); with HT29 colon, 5.98% (active). Also, the growth in the assay on SNB-75 CNS was 21.7%; in the assay with SNB-19 CNS, 43.6%; with U251 CNS, 31.1%; in the assay on PC-3 prostate it was 16.1%; in the assay with SK-MEL-5 melanoma, 12.1%; with LOX IMVI melanoma, 26.7%. The growth with SK-MEL-28 melanoma was 52.3%.

As to `CC(C)c1ccc(C(=O)Nc2sc3c(c2C(N)=O)CCC(=O)C3)cc1`, the growth in the assay with DU-145 prostate was 31.2%; in the assay on K-562 leukemia it was 1.14% (active); in the assay on MALME-3M melanoma, -23.8% (active); in the assay on MDA-MB-231 breast, -54.4% (active); in the assay on RXF 393 renal it was -7.12% (active); with SF-268 CNS it was 17.8%. The growth with SF-295 CNS is -3.53% (active); in the assay on SF-539 CNS, -68.8% (active); with UACC-257 melanoma it was -11.8% (active); with M14 melanoma, -55.6% (active); in the assay with HCT-15 colon it was -15.7% (active); in the assay with HT29 colon, 5.66% (active). For the same molecule, the growth with SNB-75 CNS was -88.2% (active); in the assay on SNB-19 CNS, 13%; with U251 CNS, -3.68% (active); in the assay with PC-3 prostate, -44.7% (active); in the assay with SK-MEL-5 melanoma, -62.8% (active); in the assay on LOX IMVI melanoma, 4.43% (active). Further, the growth in the assay on SK-MEL-28 melanoma was 7.57% (active).

As to `N#Cc1c(-c2ccc(Cl)cc2)nc(NN2C(=O)c3ccccc3C2=O)nc1N1CCOCC1`, the growth with DU-145 prostate is 107%; with K-562 leukemia it was 97%; in the assay with MALME-3M melanoma it was 109%; with MDA-MB-231 breast it was 105%; in the assay with RXF 393 renal, 107%; in the assay with SF-268 CNS it was 99.3%. The growth in the assay with SF-295 CNS is 101%; in the assay with SF-539 CNS, 101%; with UACC-257 melanoma, 108%; in the assay with M14 melanoma, 101%; with HCT-15 colon, 112%; with HT29 colon, 108%. In addition, the growth was 84.6% in the assay on SNB-75 CNS; 94.1% with SNB-19 CNS; 106% with U251 CNS; 110% with PC-3 prostate; 101% with SK-MEL-5 melanoma; 102% in the assay with LOX IMVI melanoma. The growth with SK-MEL-28 melanoma is 117%.

(Values after PubChem BioAssay (NCI).)
